Source: publication PMC12864922, “TDP-43 directly inhibits mRNA accumulation in neurites through modulation of mRNA stability”
The full ranking holds about 9,900 sequences; the median of “r (bound/input frequency ratio)” is about 0.7, and the highest 2% start at about 6.5. The sample as a whole holds a higher share of the highest values than the screen did.

B1: ENSMUSG00000029636.202|Wasf3|244:248 (ssRNA)
RNA: GGGAGUUCUACAGUCCGACGAUCGCUUCGAUAUCCGCAUGCUAACCAAAUGGCGAUUCCAUAGUCCUGGCUGAGGCAGGGGCUCAAAGUCCAGUGUCUGCUUUGCAAUUCUGGAAGGACAGCUGCUUAUUUAAAUAAGUCUGUGAUAUCCGCAGGCUUGGGUUACAGGGAGGACCUUGCAGAGGGACCAGGACACUGCCUUCCCUUAGGUGCAUUAUUUACGUGGCCUGCAGCUCUUAAUAUCUCUCACUGUUUAUGAAAAGAAAGAUUCAGAUCCGGGGUGACAUACACACAGUUGACAGGGCUCUUGCGGUCGCACUAGUGUGGAAUUCUCGGGUGUCAAGG
B2: ENSMUSG00000061578.835|Ksr2|29:33;71:75;146:150 (ssRNA)
RNA: GGGAGUUCUACAGUCCGACGAUCGCUUCGAUAUCCGCAUGCUAAAGGGCUCAGUCCAUAGCUGCCUGACUCACACAUUCUAGGCCUUUCUUGAGGCAAGUGUUCAUCAUGAUACACACAGGGUGAGGAGGAGUUUCUUCAUGGCAAACAGGAAGCAAAGAGCAAUACAGGAAAAGGUCAGGGGUGAGAACACACAUUGCCACUUCCUCCAGCUAGGACCUUUGAGCAUCACAUUGUGAAGCCAUCCAGGGACUUGGGGGUUAGGUCAGAGGUAUCAAUACAUCUCCGGAAACAUCGUCACAGACUCUUGCGGUCGCACUAGUGUGGAAUUCUCGGGUGUCAAGG
B3: ENSMUSG00000004113.468|Cacna1b (ssRNA)
RNA: GGGAGUUCUACAGUCCGACGAUCGCUUCGAUAUCCGCAUGCUAGCAAAAAUUUAUAUUUAACAGUGUUGAGAGAGAGAGAGAGAGAGCGAGAGAGAGAGAGAUCCAGUCAUGCAACACAAAUGGGAUCUACUUUUAAACAACAGUCCUUUGACUAGUUUGCUGCCUGAAUAAUAUUUACAAACUAAACUUUGGAUUCUGCUCUUGUUUCUACAAUGAUUUUUUGUAUAAAGCAAAGUCCUUGGAUUAAAUAAAAACAACCCAAAAAAAAAAUCAAAAUCAAAACCCAGGAUGCAACUGGGUGACUCUUGCGGUCGCACUAGUGUGGAAUUCUCGGGUGUCAAGG
B4: ENSMUSG00000058297.109|Spock2|57:62 (ssRNA)
RNA: GGGAGUUCUACAGUCCGACGAUCGCUUCGAUAUCCGCAUGCUAUGUACACACAGCAAGGCUUACUAUCCGUCUCCUGACAUCCGAAGAGCUCGUCGCAGCACACACUAAUGGCCCUUGGGCUGCACGUGGUUAAGCAUAGCUGUCUCUGUGGCCCAACACAAAGAGGUAAACUUACUUAAAACACAGGGGUUUUGUUGCUGUUUGUUUUUUGUUAGUUUGUUUGUUGAUAAUUGGAUUGAGGAGUUAAUCCUCUGUCACAAUGUCAAAAGCAUGGACAUCCCUGAUAGAUUAUCUCUCAACCUCUCUUGCGGUCGCACUAGUGUGGAAUUCUCGGGUGUCAAGG
B5: ENSMUSG00000028439.270|Fam219a|220:224 (ssRNA)
RNA: GGGAGUUCUACAGUCCGACGAUCGCUUCGAUAUCCGCAUGCUAAGCUGAGGCUGUAGCUCAGUGAGAUGGUGGCUCUCCCAUGGCUGAAGACAAGUGCAAGCAGAGAGAGCCUCAGGCUGCUGGGCCUCGGACCCACGAGCCUCCUCUCACUGAGCCAGUGCGGCCAGAGUGUCUCUCCUUCAGGCGCCCCACAUGCCAGCAUUUCCACCCUCUGGAUUCUCCUCACAUGUCACUCUCCAGGUGCCGGGGCCUAGAGUGGGCCACACAGAAGGAGGAGUGGGGCUGUUGGCUUAGGAAGGGAACUCUUGCGGUCGCACUAGUGUGGAAUUCUCGGGUGUCAAGG
B6: ENSMUSG00000061578.426|Ksr2 (ssRNA)
RNA: GGGAGUUCUACAGUCCGACGAUCGCUUCGAUAUCCGCAUGCUAGACCACUGACCCGUCCAGACCCUCGCUUCUUACAAUGCCUCUUCUUCUGCCAGACCAGCCACCUGCCCCACUAACACCAAAUGGCUUCUGUCCCUGCUUCACGUUGCAAAUCCUUCAAGACAGAAGUUUCAGAGGGGAUAGUUCCUUCUAACCUUGUACUGGGACAUCAUCUAUGUCCCCAUCCCCAGAGCUGAAUUAGAGACACCAAGUAGCCUCUUGGGUUGUUUUGUGGGGUGUUCCCCUUGCUGGUCAAAGGAGUGCUCUUGCGGUCGCACUAGUGUGGAAUUCUCGGGUGUCAAGG
B7: ENSMUSG00000058297.310|Spock2 (ssRNA)
RNA: GGGAGUUCUACAGUCCGACGAUCGCUUCGAUAUCCGCAUGCUAGCAGCUAGCUACUGGGGACCUUGUGCUGAGGCUUCCAGGACAAAGCCCCAGUCUGGCUCUCCCCCAGCCUCUCAGGGGCACUGGCUGGUCACAUCCACUGAGUAUUGAUCGGUUGGACUUUAGGGAAGAGCCUCCUCCUUCCCAUUCCUUUCUGCCACCCUGGAAUGGCCACCUUAAUCGUCAUCUCCUCGGGGGGAAUACGGAAAUGUCACCAAGCUCCAUAAAGUGCUUCUCAUUCCACGACACAGUUCUGACUCUCCCUCUUGCGGUCGCACUAGUGUGGAAUUCUCGGGUGUCAAGG
B8: ENSMUSG00000090935.19|Synj2bp (ssRNA)
RNA: GGGAGUUCUACAGUCCGACGAUCGCUUCGAUAUCCGCAUGCUAAUUAUUUAGUCACGGAGGAAGAGAUCAACCUGACGAGAGGACCUUCGGGUAAAUGGCCAAGAUCUGAAGAACCUGCUGCACCAAGAUGCUGUAGACCUCUUCCGUAAUGCGGGAUGUGCUGUGUCCCUGAGAGUACAGCACAGGUUACCAGUGCAGAAUGGACCUAUAGUACAUCGAGGUGAAGGAGAGCCAAGUGGAGUUCCUGUAGCUAUGGUGCUGCUACCAGUGUUUGCCCUCACCAUGGUAGCAGUUUGGGCCUUCUCUUGCGGUCGCACUAGUGUGGAAUUCUCGGGUGUCAAGG
B9: ENSMUSG00000061578.1360|Ksr2|254:258 (ssRNA)
RNA: GGGAGUUCUACAGUCCGACGAUCGCUUCGAUAUCCGCAUGCUAAGGCAAGCAACCUUGCCAAGGCAGGCCAGACAGGACAGCCCAGCUUCCCACUCCAGACAUGUUGUUCUUACAUCUCUGACCCAGUGAUCUUUCUAGGGGUCUGUCACAUGUCCCAACAGGUGGACAGCUCUCCAAGUCACCAACCUGAGGAAAAUAUCCCUCCUUGUAAAAAGGCUUUCUCUUUGUAAAUGAUUCUGUUGCCUUUUUCUAAACACAAAGUAUAUAUACCUAUAAAUGCUAUAUAUAUUAUAUAACACAAUCUCUUGCGGUCGCACUAGUGUGGAAUUCUCGGGUGUCAAGG
B10: ENSMUSG00000029636.126|Wasf3 (ssRNA)
RNA: GGGAGUUCUACAGUCCGACGAUCGCUUCGAUAUCCGCAUGCUAUCACUUUCAUGGCUAGCCCUGAUAGCGUUGGGCACCAGUUAGCCAGGCCAUGUUCAAGCUGCCUAGAGUCUGCAGAGCUUGCAUGGCAGAGCGGCCGCAUCUGGUUCCCUCCUACUCCACCCAGUGGAAAAGAGACCUCCACGUUUUAUUUUCUGGGAUCCCUGCUCCUCUGUUCACCAGGGAGUGAGCACAGGUCAGCACCUCACCCCCCUUGCUCUGAAUCAUGGAAGCUUGGCUUUAGCUGAGAGAUGCCACCAGCUCUCUUGCGGUCGCACUAGUGUGGAAUUCUCGGGUGUCAAGG
B11: ENSMUSG00000038916.65|Soga3 (ssRNA)
RNA: GGGAGUUCUACAGUCCGACGAUCGCUUCGAUAUCCGCAUGCUAACCUUUCUUUGUUUUGCACUCUUGAGUCAUAGUUGACUGGCUGACUGUGAAAAAUGGACAAAGUCUCAUAAUUAUUCUGUAGGAAUUGAGUAUUAUUUUACACCUGGAAAAUUUCAGCUGGUUGCAUUUUCAAAUUCAUGUAGAGGCAUUAAUUAUAAGUCAAUGUAGAUGAUUUAUAAAUUAUCUCUGUUAUAAAUUAUGUAGAUUUGUAAGCAUGCUGUUACUCAUGUUAGACAAAAAGGAAAACAUCAAUGUCUAAUCUCUUGCGGUCGCACUAGUGUGGAAUUCUCGGGUGUCAAGG
B12: ENSMUSG00000061578.1302|Ksr2 (ssRNA)
RNA: GGGAGUUCUACAGUCCGACGAUCGCUUCGAUAUCCGCAUGCUAGGGAUUGGCUGUAGUUAAUUAAAAGCACCUGUCUCUGUCAUCUCUGCACCCAACUGAAUCUCCCACCCUCAAGUGUACCUCUCAGGAUAUCCCCAGGCACACGAAGAUGGAAUGGAAAGCCAGUGGGUAUCUCCCACCCACUUAGAUGCUGAUGGCCUGGGACUAUAAACAGGGACAGUUGGGUCUCCUAAGGAAUAGCUUCCAGGUCCAGGAUGCUGGCAUCUCCCAGAGAGAACUCCAUCCCCUGACCACCAAGGCCUCUCUUGCGGUCGCACUAGUGUGGAAUUCUCGGGUGUCAAGG
B13: ENSMUSG00000061578.924|Ksr2 (ssRNA)
RNA: GGGAGUUCUACAGUCCGACGAUCGCUUCGAUAUCCGCAUGCUACAUGAGCCCAGAUAGUCAAAGACUUCAGCACAAGGGUGUUUAGAGUAGGCAGUGUGGAAGUAUCAAUAAGGUUAUUGAGAUGAGGAUUUAGAAAGAUCCAUGUAUAAAAGGUCUAGAAGGAUGAAGAUCUAAAACAAGAAGACUGCAUGUUAACGCUCCUGCCACUGUUGCCCCUUCCUUUACCCUUGGCAGACAUUGCUAAUCAAUCUCAGCACAGUUUCCAACCACAGUCAUAGAACAUUUGCCACAAAGGCCCUGGACUCUUGCGGUCGCACUAGUGUGGAAUUCUCGGGUGUCAAGG

target: TDP-43 (Homo sapiens, UniProt Q13148 1-414); test: RNA Bind-n-Seq with designed 260-mer pool; 25 mM Tris-HCl, 150 mM KCl, 3 mM MgCl2, BSA (printed 500 mg/mL), 20 units/mL SUPERase IN; pH not stated; 500 nM RNA pool, 1 h, 4 C; TDP-43 5, 50, 500 nM; high values mean tight binding; details: protein: recombinant; tags: SBP (GST cleaved off with PreScission; pGEX-GST-SBP)
Sequence (Q13148 whole entry): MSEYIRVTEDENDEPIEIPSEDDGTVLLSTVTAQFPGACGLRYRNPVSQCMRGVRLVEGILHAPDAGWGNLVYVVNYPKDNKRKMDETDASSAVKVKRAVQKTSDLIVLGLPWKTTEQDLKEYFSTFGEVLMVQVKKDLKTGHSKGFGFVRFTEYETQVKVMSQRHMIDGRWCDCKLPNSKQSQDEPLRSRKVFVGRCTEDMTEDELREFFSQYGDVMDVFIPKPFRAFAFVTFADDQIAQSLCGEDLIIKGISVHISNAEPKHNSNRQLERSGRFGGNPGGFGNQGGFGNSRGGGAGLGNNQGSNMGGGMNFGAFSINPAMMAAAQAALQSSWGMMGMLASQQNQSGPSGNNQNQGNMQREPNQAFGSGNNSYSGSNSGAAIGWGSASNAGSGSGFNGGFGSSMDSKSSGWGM
Method in brief: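 Binding (R) is the ratio of each oligo's mapped-read-normalized abundance in the bound fraction to its abundance in the input. To obtain it, SBP-tagged recombinant TDP-43 (5, 50 or 500 nM) on streptavidin beads was incubated with 500 nM of an in vitro-transcribed 260-nt 3′ UTR oligo pool for 1 h at 4 °C in 25 mM Tris-HCl, 150 mM KCl, 3 mM MgCl2, BSA and SUPERase IN. The RNA retained after washing was released with biotin, then reverse transcribed, amplified by PCR and sequenced.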

Compared with B1, B2 is lower in binding signal: 0.996 R (bound/input frequency ratio) for the first, 0.305 R (bound/input frequency ratio) for the second.

Going from B3 to B4, the binding signal rises from 0.308 R (bound/input frequency ratio) to 1.85 R (bound/input frequency ratio).

Going from B5 to B6, the binding signal falls from 1.33 R (bound/input frequency ratio) to 1.01 R (bound/input frequency ratio).

Going from B7 to B8, the binding signal rises from 0.874 R (bound/input frequency ratio) to 0.919 R (bound/input frequency ratio).

Going from B9 to B10, the binding signal rises from 0.201 R (bound/input frequency ratio) to 1.2 R (bound/input frequency ratio).

Compared with B11, B12 is higher in binding signal: 0.077 R (bound/input frequency ratio) for the first, 0.444 R (bound/input frequency ratio) for the second.

With B13 the binding signal was 1.12 R (bound/input frequency ratio).
